Measurements: ChEMBL document CHEMBL3433997, “St. Jude Leishmania screening dataset” (2016)

Tests used:
Assay type in all cases: functional
[1] = molecular target: Solute carrier family 2, facilitated glucose transporter member 1 (Homo sapiens) (UniProt P11166); test: ST_JUDE_LEISH: Cytotoxicity at 2uM final concentration against transgenic Leishmania Mexicana promastigotes LmGLUT1 that are glucose transport deficient and complemented with the human glucose transporter GLUT1. Activity is measured by DNA content using SYBR green in vitro
Solute carrier family 2, facilitated glucose transporter member 1 (Homo sapiens), sequence (P11166 whole entry): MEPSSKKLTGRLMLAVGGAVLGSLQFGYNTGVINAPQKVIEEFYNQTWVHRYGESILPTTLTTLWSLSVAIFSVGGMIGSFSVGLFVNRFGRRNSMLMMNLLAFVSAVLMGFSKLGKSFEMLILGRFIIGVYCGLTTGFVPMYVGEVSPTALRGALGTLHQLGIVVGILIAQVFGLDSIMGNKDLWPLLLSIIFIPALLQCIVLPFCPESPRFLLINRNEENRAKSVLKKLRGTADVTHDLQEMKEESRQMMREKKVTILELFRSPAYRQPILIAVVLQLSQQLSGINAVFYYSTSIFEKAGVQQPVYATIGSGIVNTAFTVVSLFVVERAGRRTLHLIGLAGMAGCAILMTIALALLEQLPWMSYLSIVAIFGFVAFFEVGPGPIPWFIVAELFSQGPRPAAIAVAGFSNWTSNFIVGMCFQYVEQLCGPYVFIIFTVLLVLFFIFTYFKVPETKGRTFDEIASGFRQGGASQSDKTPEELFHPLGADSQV

[2] = molecular target: Hexose transporter 1 (Plasmodium falciparum) (UniProt O97467); test: ST_JUDE_LEISH: Cytotoxicity at 2uM final concentration against transgenic Leishmania Mexicana promastigotes LmPfHT that are glucose transport deficient and complemented with the Plasmodium falciparum hexose transporter. Activity is measured by DNA content using SYBR green in vitro
[3] = molecular target: Glucose transporter (Leishmania mexicana) (UniProt O61059); test: ST_JUDE_LEISH: Cytotoxicity at 2uM final concentration against transgenic Leishmania Mexicana promastigotes LmGT2 that are glucose transport deficient and complemented with the L. Mexicana glucose transporter 2. Activity is measured by DNA content using SYBR green in vitro

Compound	inhibition [1] [%]	inhibition [2] [%]	inhibition [3] [%]
N=C(N)NC(=O)Nc1cc(F)c(Cl)c(Cl)c1	12.8	10.5	6.35
O=C(NCc1ccccc1)c1ncn(CCCN2CCC(N3CCCC3)CC2)c1-c1ccc(Cl)c(Cl)c1	-1.45	-1.01	-1.08
CN1CCC[C@@H](Oc2cc3c(cc2Br)CCN3C(=O)Nc2ccc(-c3ccncc3)c(Cl)c2)C1	2.29	2.77	0.42
Cc1[nH]c(C)c(-c2ccc(/C=C/c3ccccn3)cc2)c(=O)c1Cl	4.28	4.49	5.12
CN1CCC(c2csc3ccc(NC(=O)Nc4ccc(-c5ccncc5)c5ccccc45)cc23)CC1	-0.99	0.65	2.4
CN1CCN(C(=O)CN2CCC3(CCC2=O)NC(=O)c2ccccc2O3)CC1 (centres undefined)	3.76	5.1	3.13
O=C(Nc1cccc(C(F)(F)F)c1)NC1CCN(c2ccnc3ccccc23)CC1	5.82	5.09	2.7
CCN(CC)c1ccc(NC(=S)NC2CCN(CCCCCNC(=O)/C=C/c3ccc(Cl)c(Cl)c3)CC2)cc1	5.28	6.72	6.22
COc1cc(Cc2cnc(N)nc2N)cc(OCCCCNS(=O)(=O)C(F)(F)F)c1OC	1.9	1.69	1.88
Cc1ccc(NC(=S)NC2CCN(CCCCCNC(=O)/C=C/c3ccc(Cl)c(Cl)c3)CC2)cc1Cl	-0.23	-0.31	-1.1
Oc1ccc2[nH]c(-c3ccc(F)cc3F)nc2c1CN1CCC(O)(c2ccccc2)CC1	-0.28	-0.92	0.37
Cc1cccc(-c2nc(Nc3ccncc3)c3ccc([N+](=O)[O-])cc3n2)n1	5.77	7.55	3.86
Oc1ccc(-c2nc3c(N4CCN(Cc5ccccc5)CC4)cccc3n2C2CCNCC2)cc1	3.29	7.64	2.62
COc1cc(Cc2cnc(N)nc2N)cc(OC)c1OCCCCC(=O)O	-0.54	0.53	0.75
COc1ccc(CNC2Cc3ccccc3C2)cc1-c1ccc(S(=O)(=O)NCCN2CCCC2)s1	17.7	15.5	7.58
Cc1[nH]c(C)c(-c2ccc(-c3ccc(Cl)cc3)nc2)c(=O)c1Cl	0.56	1.71	-0.19
CSc1ccc(CN2CCC(NC(=O)c3ccc(-c4cccc(C(F)(F)F)c4)s3)CC2)cc1	3.18	0.48	3.3
COc1ccc(Nc2nccc(N3CCC(NS(=O)(=O)c4ccc(NC(C)=O)cc4)C3)n2)cc1 (centres undefined)	2.99	2.85	3.38
COc1ccccc1C1CC(c2ccc(C)cc2)=NN1C(=O)c1ccccc1 (centres undefined)	8.25	8.06	5.66
O=C(Nc1cccc(CN2CCCN(Cc3ncc[nH]3)CC2)c1)c1cc2ccccc2s1	3.43	5.48	3.3
CC(C)(CNC(=O)[C@@H]1CCCN(Cc2ccc(Cl)cc2)C1)c1nc(-c2ccc(Cl)c(O)c2)c(-c2ccncc2)[nH]1	-1.45	0.41	0.77
NCCCN(Cc1ccc(Cl)c(Cl)c1)C(=O)Nc1ccc(Cl)c(Cl)c1	14.3	9.33	10.1
Cc1ccccc1Oc1nc2ccccc2nc1SCC(=O)NC(C)C	2.29	2.25	-1.86
COc1cc(F)c2ncc(Cl)c([C@@H](O)CN3CCC(NCc4cc5c(cn4)OCCO5)CC3)c2c1	9.42	8.83	5.13

Compound	inhibition [1] [%]	inhibition [2] [%]	inhibition [3] [%]
Clc1nc2ccccn2c1C=Cc1ccc2ccccc2n1	2.64	3.43	2.76
N#Cc1cccc(CN(Cc2ccc(Cl)c(Cl)c2)S(=O)(=O)c2cccc([N+](=O)[O-])c2)c1	2.24	-0.37	4.05
OCCN1CCN(C(=S)NC2CCCCC2)CC1	-1.08	-1.56	-1.81
O=C(Nc1ccc2ccccc2c1)N1CCC(NCc2cccc([N+](=O)[O-])c2)CC1	2.09	1.61	0.78
CN(C)CCOc1cc(NC(=O)/C=C/c2cccc3ccccc23)ccc1I	10.4	8.1	8.23
COc1ccc2ncc(F)c(CCN3CC(O)C(CNCc4ccc(F)cc4)C3)c2n1 (centres undefined)	3.37	3.9	2.68
CC(C)c1ccc(NC(=O)c2ccc(CN3CCCN(Cc4cccc(O)c4)CC3)cc2)cc1	2.95	4.76	5.15
O=C(Nc1cccc(CN2CCCN(Cc3ccc(O)cc3)CC2)c1)c1ccc(Br)cc1	0.51	0.85	3.89
CN1CCN(c2ccnc3ccc(NC(=O)Nc4ccc(Cl)cc4)cc23)CC1	-1.11	-0.83	-1.7
COc1ccc(CCc2ccc(-c3c(C)[nH]c(C)c(Cl)c3=O)cc2)cc1	2.55	3.51	1.05
COc1ccc2nccc([C@@H](O)CN3CCC(NCc4cc5c(Cl)cc(Cl)cc5[nH]4)CC3)c2c1	6.83	5.77	1.13
Cc1cccc(-c2nn(-c3ccccc3)c3[nH]c(=O)c(CN4CCSCC4)cc23)c1	-2.69	-2.03	1.18
Cc1ccc(CN2CCN(Cc3cccc(NC(=O)c4ccc5ccccc5c4)c3)CC2)cc1C	1.24	1.87	4.04
O=C(CC1CCCCC1)NCC(NCCCNc1cc(=O)c2ccccc2[nH]1)c1cc(Br)cc(Br)c1 (centres undefined)	3.89	-1.16	2.63
COc1ccc(-c2cnc(NCc3ccccc3)nc2)cc1CNC1CCN(C)CC1	-0.17	1.06	-0.94
O=C(/C=C/c1ccc(Cl)c(Cl)c1)NCCCCCN1CCC(NC(=O)Nc2ccc(Oc3ccccc3)cc2)C1 (centres undefined)	2.36	1.54	0.16
CCc1cc([C@H]2O[C@@H](n3cnc4c(NCC(c5ccccc5)c5ccccc5)nc(NCCNc5ccccn5)nc43)[C@H](O)[C@@H]2O)on1	-1.61	-0.53	-2.53
c1ccc(CCNCc2ccc(-c3cccc(-c4nc5ccccc5[nH]4)c3)cc2)nc1	3.95	3.7	3.79
CN(C)c1ccc(C=Cc2nc(=O)c3ccccc3o2)cc1	1.38	3.22	0.74
O=c1cc(NCCCCNCc2ccc(Br)c(Br)c2)[nH]c2ccccc12	0.91	0.5	-4.13
Nc1nc(N)c2cc(NC(=O)c3ccc(Cl)c(Cl)c3)ccc2n1	5.31	2.01	4.8
CC(C)(C)c1cc([N+](=O)[O-])cc(C(=O)Nc2ccccc2C(F)(F)F)c1O	0.47	-0.82	-1.86
CCCCN(CCCC)CCC(O)C(=Cc1ccc(Cl)cc1Cl)c1ccc(C(F)(F)F)cc1N (centres undefined)	-0.65	0.65	0.7
Cc1cc(-c2cccc(CNC3CCN(C)CC3)c2)ccc1S(=O)(=O)NCCN1CCCC1	0.26	0.15	0.59
